According to PubChem BioAssay (NCATS):
Unmarked numbers belong to inactive results. Records with an inconclusive call do not appear. Active and inactive are the calls of the source. Calls come from the whole dose curve; as a rule, active = well fitted curve in the direction sought with a large enough effect; inconclusive = small, poorly fitted or top-dose-only effect, or another doubt; inactive = no such curve, though single readings can be large; an effect the other way counts as inactive or inconclusive.

Assays:
[1] = biological target: Cytochrome P450 3A4 (Homo sapiens) (UniProt P08684); assay: qHTS Assay for Inhibitors and Substrates of Cytochrome P450 3A4 (AID 884); conditions: recombinant CYP3A4, Luciferin-PPXE luminescence; series mostly up to 57.1 µM; note: potency is the fitted concentration of half-maximal effect; nearly all actives have a fitted effect of over 50% in size
Outline: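 20 nM human CYP3A4 with 25 uM Luciferin-PPXE (at KM) in 200 mM KPO4, preincubated 10 min with compound; NADPH regeneration started a 60 min RT reaction. Luciferin detected by luminescence, normalized to 57 uM ketoconazole as full inhibition.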

[2] = biological target: Cytochrome P450 3A4 (Homo sapiens) (UniProt P08684); assay: qHTS Assay for Activators of Cytochrome P450 3A4 (AID 885); conditions: recombinant CYP3A4, Luciferin-PPXE luminescence, 60 min; series mostly up to 57.1 µM; note: nearly all actives have a fitted effect of over 65% in size
Outline: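 Steps: enzyme/substrate mix dispensed; compound added, 10 min RT; NADPH regeneration solution added, 60 min RT; luciferin detection buffer stops reaction; 20 min later luminescence measured.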

Chain of Cytochrome P450 3A4 (Homo sapiens) (P08684 whole entry, looked up): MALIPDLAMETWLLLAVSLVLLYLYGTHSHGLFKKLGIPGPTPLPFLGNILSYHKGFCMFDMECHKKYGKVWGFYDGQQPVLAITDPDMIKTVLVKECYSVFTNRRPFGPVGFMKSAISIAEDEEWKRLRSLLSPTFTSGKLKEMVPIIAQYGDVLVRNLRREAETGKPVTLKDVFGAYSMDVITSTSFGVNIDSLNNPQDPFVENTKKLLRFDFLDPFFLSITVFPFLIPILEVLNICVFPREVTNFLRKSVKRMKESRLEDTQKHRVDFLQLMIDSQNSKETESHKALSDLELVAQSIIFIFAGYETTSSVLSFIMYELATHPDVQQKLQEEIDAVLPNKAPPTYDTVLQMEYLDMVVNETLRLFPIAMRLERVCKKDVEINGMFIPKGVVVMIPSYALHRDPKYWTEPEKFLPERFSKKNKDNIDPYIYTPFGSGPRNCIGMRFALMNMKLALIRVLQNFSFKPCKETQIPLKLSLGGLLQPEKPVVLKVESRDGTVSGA

SMILES	Potency [1]	activity change, positive = activation [2]	Potency [2]
CO[C@H]1COC(=O)C/C=C\[C@H](C)[C@@H](OC)COC(=O)[C@H](Cc2ccccc2)NC(=O)C/C=C\[C@@H]1C	3.16 µM (active)	-62.1% [at 11.4 µM]	
C[C@H]1C2=C3C(C[C@H]4C(=O)N(c5ccccc5)C(=O)[C@H]4[C@H]3[C@@]3(Cc4ccccc4)C(=NCCc4c[nH]c5ccccc45)OC(=O)N3C2=O)[C@H]2C(=O)N(c3ccccc3)C(=O)[C@H]21 (stereo partly specified)	2.51 µM (active)		inactive
CCC1=C(OC(=O)N(CC)CC)N2C(=O)OC(=NCCc3c[nH]c4ccccc34)[C@]2(C)[C@H]2C1=CC[C@H]1C(=O)N(C)C(=O)[C@H]12	1.26 µM (active)		inactive
c1ccc(C2[C@H]3CN(Cc4cccnc4)[C@H](c4ccccc4)C34CC2(c2cccnc2)C4)cc1 (stereo partly specified)	1.58 µM (active)		inactive
CCCNC(=O)OC[C@@H]1O[C@H](c2ccccc2)C=C[C@@H]1Oc1ccc(OC)cc1	3.98 µM (active)	-82.9% [at 11.4 µM]	
COC(=O)[C@@H]1C[C@@]2(O)[C@@H](O)[C@@H](O)[C@@H](O)C[C@H]2N1Cc1cc(OC)cc(OC)c1	3.16 µM (active)		inactive
CCC1=C(OC(=O)N(CC)CC)N2C(=O)OC(=NCC3CC3)[C@]2(Cc2ccccc2)[C@H]2C1=CC[C@H]1C(=O)N(CC)C(=O)[C@H]12	5.01 µM (active)		inactive
Cn1c(N)c(C(=O)COC(=O)c2cc(-c3ccco3)nc3ccccc23)c(=O)n(Cc2ccccc2)c1=O	10 µM (active)		inactive
CCc1cc(C(C)=O)c(O)cc1OCCCCCC(C)(C)c1nn[nH]n1	10 µM (active)		inactive
COCCN=C1OC(=O)N2C(=O)C3=C4C(C[C@H]5C(=O)N(CC(=O)OC)C(=O)[C@H]5[C@H]4[C@@]12Cc1ccccc1)[C@H]1C(=O)N(CC(=O)OC)C(=O)[C@H]1[C@H]3C (stereo partly specified)	15.8 µM (active)		inactive
C=CC[C@@H]1C=C[C@@H](O/N=C(/C)CCC(=O)OC[C@@H]2O[C@H](C#Cc3ccccc3)C=C[C@@H]2Oc2ccc(C)cc2)[C@@H](CO)O1	5.01 µM (active)	-97.7% [at 11.4 µM]	
Cn1c(-c2nc(-c3ccccc3)cs2)nc2ccccc21	10 µM (active)		inactive
COC(=O)[C@@H]1C[C@H]2CC[C@H](O)C[C@H]2N1Cc1ccccc1OS(=O)(=O)c1ccc(C)cc1	2 µM (active)		inactive
CCCNC(=O)OC[C@@H]1O[C@H](CCO/N=C(\C)CCN2CCCc3nc(C)c(C)cc32)C=C[C@@H]1Oc1ccc(OC)cc1	3.98 µM (active)	-70.1% [at 11.4 µM]	
CCC1=C(OC(=O)N(CC)CC)N2C(=O)OC(=NCCOC)[C@]2(Cc2ccccc2)[C@H]2C1=CC[C@H]1C(=O)N(C)C(=O)[C@H]12	7.94 µM (active)		inactive
CC(Cc1ccccc1)C(=O)NCCc1c[nH]c2ccccc12 (stereo unspecified)	2.51 µM (active)		inactive
Cn1c(=O)c(C(=O)COC(=O)c2cc(-c3ccco3)nc3ccccc23)c(N)n(Cc2ccccc2)c1=O	12.6 µM (active)		inactive
COC(=O)c1ccc(C23CC4(C2)[C@H](CN(Cc2cccnc2)[C@@H]4c2ccccc2)C3c2ccc(C(F)(F)F)cc2)cc1 (stereo partly specified)	5.01 µM (active)		inactive
CCC1=C2CC[C@H]3C(=O)N(CC(=O)OC)C(=O)[C@H]3[C@H]2[C@@]2(C)C(=O)N(Cc3ccccc3)C(=O)N2C1=O	15.8 µM (active)		inactive
C/C(CCN1CCCCc2nc(C)c(C)cc21)=N\O[C@@H](C)CN1CCCc2nc(C)c(C)cc21	3.16 µM (active)	-61.2% [at 11.4 µM]	
CCC1=C(OC(=O)N(CC)CC)N2C(=O)OC(=NCCc3c[nH]c4ccccc34)[C@]2(Cc2ccccc2)[C@H]2C1=CC[C@H]1C(=O)NC(=O)[C@H]12	2 µM (active)		inactive
CCC1=C(OC(=O)N(CC)CC)N2C(=O)OC(=NCCc3c[nH]c4ccccc34)[C@]2(Cc2ccccc2)[C@H]2C1=CC[C@H]1C(=O)N(C)C(=O)[C@H]12	1.26 µM (active)		inactive
CCC1=C(OC(=O)N(CC)CC)N2C(=O)OC(=NCC(=O)OC)[C@]2(Cc2ccccc2)[C@H]2C1=CC[C@H]1C(=O)NC(=O)[C@H]12	6.31 µM (active)		inactive
Cn1c(N)c(C(=O)COC(=O)c2cc(-c3ccccc3)nc3ccccc23)c(=O)n(C)c1=O	12.6 µM (active)		inactive
CO[C@H]1COC(=O)[C@H](C)NC(=O)C/C=C\[C@@H](C)[C@@H](NS(=O)(=O)c2ccc(C)cc2)COC(=O)[C@H](OCc2ccccc2)/C=C\[C@@H]1C	3.16 µM (active)	-79.4% [at 11.4 µM]	
N#Cc1ccc(C23CC4(C2)[C@H](CN(Cc2cccnc2)[C@@H]4c2ccccc2)C3c2ccccc2)cc1 (stereo partly specified)	3.98 µM (active)		inactive
[C-]#[N+]/C(C#N)=C\c1cc(C(C)(C)C)c(O)c(C(C)(C)C)c1	3.98 µM (active)		inactive
COc1cccc([C@H]2Oc3ccc(OC)cc3/C(=N\OC[C@@H](O)[C@@H]3O[C@@H]4OC(C)(C)O[C@@H]4[C@H]3O)[C@@H]2O)c1	3.98 µM (active)	-69.8% [at 11.4 µM]	
